Results reported in paper PMC4336329 (PLoS ONE, 2015).
About 14,000 (4.5%) of roughly 310,000 compounds showed an effect of 50% or more. The effect is printed as a negative number. The list comes from a sample in which strong results are over-represented; it also holds similar structures and randomly drawn compounds.

Each compound was assayed against human ether-à-go-go-related gene (hERG) potassium channel (human, UniProt Q12809) (assay: primary screen, population patch clamp on CHO cells stably expressing hERG; higher = less effect of the substance).
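Also: peak tail current of the secondary pulse compared with the same well before compound.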

Chain of human ether-à-go-go-related gene (hERG) potassium channel (Q12809 whole entry, looked up): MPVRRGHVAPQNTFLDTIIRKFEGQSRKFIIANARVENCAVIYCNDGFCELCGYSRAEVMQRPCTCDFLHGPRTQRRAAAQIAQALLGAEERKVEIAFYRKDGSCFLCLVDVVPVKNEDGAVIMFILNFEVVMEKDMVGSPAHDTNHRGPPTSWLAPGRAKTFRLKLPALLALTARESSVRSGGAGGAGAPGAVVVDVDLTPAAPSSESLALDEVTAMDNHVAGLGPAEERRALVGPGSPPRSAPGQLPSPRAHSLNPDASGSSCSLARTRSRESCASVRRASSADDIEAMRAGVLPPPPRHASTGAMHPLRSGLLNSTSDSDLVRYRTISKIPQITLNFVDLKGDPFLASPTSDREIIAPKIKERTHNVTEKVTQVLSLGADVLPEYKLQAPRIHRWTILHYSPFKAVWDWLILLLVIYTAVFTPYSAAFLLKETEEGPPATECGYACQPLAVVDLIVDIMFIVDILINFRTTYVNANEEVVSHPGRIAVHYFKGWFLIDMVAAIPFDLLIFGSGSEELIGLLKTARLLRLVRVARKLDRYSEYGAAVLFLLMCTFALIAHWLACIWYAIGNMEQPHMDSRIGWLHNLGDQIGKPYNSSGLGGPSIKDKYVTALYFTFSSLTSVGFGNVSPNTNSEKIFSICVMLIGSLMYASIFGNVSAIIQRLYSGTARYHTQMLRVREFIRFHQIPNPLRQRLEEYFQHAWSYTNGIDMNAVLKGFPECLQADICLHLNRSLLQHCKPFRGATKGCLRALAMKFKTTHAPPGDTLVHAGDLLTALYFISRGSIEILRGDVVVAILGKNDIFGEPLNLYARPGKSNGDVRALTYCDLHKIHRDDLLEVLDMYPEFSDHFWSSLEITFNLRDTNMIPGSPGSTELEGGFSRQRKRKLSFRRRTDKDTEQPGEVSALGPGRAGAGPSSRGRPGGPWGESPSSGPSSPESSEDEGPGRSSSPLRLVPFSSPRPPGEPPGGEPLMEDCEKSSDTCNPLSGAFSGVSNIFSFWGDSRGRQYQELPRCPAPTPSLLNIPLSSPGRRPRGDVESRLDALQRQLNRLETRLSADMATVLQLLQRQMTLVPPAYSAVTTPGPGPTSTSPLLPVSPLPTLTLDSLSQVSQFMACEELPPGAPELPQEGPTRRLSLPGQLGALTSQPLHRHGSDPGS

Structure (SMILES)	hERG current change (%, negative = inhibition) at 10uM
O=C(CSc1nnc(-c2ccco2)n1Cc1ccccc1)NC(=O)NCc1ccccc1	-13.3%
Cc1[nH]n(-c2ccccc2)c(=O)c1N=Nc1ccccc1C(=O)O	1.85%
CCOC(=O)c1c(C)[nH]c(C)c1S(=O)(=O)NCC(=O)Nc1ccccn1	17.9%
O=C(NCCCN=C1NS(=O)(=O)c2ccccc21)c1ccco1	-10%
CN(C)CCNc1c2c(nc3ccccc13)CCC2	-0.291%
OCCC1CN(Cc2cnc(-c3ccccc3)s2)CCN1CCc1ccccc1 (stereo not shown)	-71.2%
COc1ccc(-c2cc(=O)oc3c(C)c(OCC(=O)NCCCn4ccnc4)ccc23)cc1	-63.8%
Cc1cccc(CSc2nnc([C@@H]3CCCN3C(=O)OC(C)(C)C)o2)c1	4.85%
O=C(CN1CCN(c2ccc([N+](=O)[O-])cc2Cl)CC1)N1CCOCC1	-45.2%
CCOC(=O)C1CCN(c2cc3c(cc2NC(=O)c2ccccc2Cl)n(C)c(=O)n3C)CC1	-48.8%
O=C(c1ccc(Cl)cc1)N1CCN(c2ccc([N+](=O)[O-])c(NCc3cccnc3)c2)CC1	-50.1%
COC(=O)c1ccc(-c2noc(CN(Cc3ccccn3)CC3CCCO3)n2)cc1 (stereo not shown)	-75%
Cc1nc2scc(-c3cccs3)c2c(=O)n1CC(=O)O	5.83%
CSCC[C@H](NC(=O)OC(C)(C)C)C(=O)N/N=C/c1cc2ccc(C)cc2nc1Cl	-7.13%
O=C(C1CCC(CNS(=O)(=O)c2ccccc2)CC1)N1CCCCC1 (stereo not shown)	-1.89%
O=C(Cc1ccc(-n2c(=O)c3ccccc3n(Cc3ccccc3Cl)c2=O)cc1)NCC1CCCO1 (stereo not shown)	-1.93%
CC1CCN(C(=S)Nc2ccc(SC(F)F)cc2)CC1	-33%
CN1CCN(c2nc3c(c(=O)n(C)c(=O)n3C)n2Cc2ccccc2F)CC1	-4.91%
O=C(NN=C1C2CC3CC(C2)CC1C3)c1cccc(S(=O)(=O)N2CCOCC2)c1	0.586%
Cc1cc(C)c2[nH]c(=O)c(CN(Cc3cccnc3)C(=S)NCCCN(C)C)cc2c1	-35.6%
CC(=O)N1CCN(c2nc(-c3cccs3)nc3ccccc23)CC1	-63.2%
O=C(CSc1ccccc1)Nc1nnc(C2CC2)s1	16.9%

Structure (SMILES)	hERG current change (%, negative = inhibition) at 10uM
O=C(Cn1c(=O)oc2ccccc21)Nc1ccccc1C(F)(F)F	21.6%
O=C(CN1CCN(Cc2ccccc2)CC1)N=Nc1c(O)[nH]c2ccccc12	-65%
O=C(CSc1nnc(-c2cccnc2)n1-c1ccccc1)Nc1ccc2c(c1)OCO2	-6.74%
COc1ccc(CCN(C)C(=S)Nc2cccc(C)c2)cc1OC	5.19%
O=C(Nc1cccc(S(=O)(=O)N2CCOCC2)c1)c1ccc2c(=O)n3c(nc2c1)CCCCC3	-73.3%
CCOC(=O)N1CCN(S(=O)(=O)c2ccc(-n3cnnn3)cc2)CC1	-61.4%
CN(CC(=O)Nc1ccc(F)cc1)C(=O)COC(=O)C1=COCCO1	-20%
COCc1ccc(C(=O)N2CCCC(N(C)Cc3ccccc3)C2)s1 (stereo not shown)	-8.86%
COc1ccc(-c2nc(C#N)c(NCC3CCCO3)o2)cc1OC (stereo not shown)	6.28%
CC1CCC(C(C)C)C(OCC(O)CN2CCN(Cc3ccccc3)CC2)C1.Cl (stereo not shown)	-66.5%
CCc1nn(CC(=O)NCCCN2CCOCC2)c(=O)c2cc3sccc3n12	16.2%
Cc1ccc(CNC(=O)c2ccc3c(=O)n(CCCN4CCCC4=O)c(=S)[nH]c3c2)cc1	6.41%
CCCNC(=O)CNC(=S)N(Cc1ccccc1F)C1CCCCC1	-10.8%
CCCCN(CCCC)/C(N)=N/c1nc(C)cc(C)n1	-80.2%
Cc1cccc(OCCC(=O)Nc2ccc(N3CCOCC3)cc2N2CCOCC2)c1	-19.7%
CC(C)CN1CCCC(N2CCN(c3cccc(Cl)c3)CC2)C1 (stereo not shown)	-21.5%
COc1ccc(S(=O)(=O)Nc2nc3c(s2)C(=O)CC(C)(C)C3)cc1	-10.3%
Cc1ccc(-c2nc(CSCC(=O)N3CCN(C(=O)c4ccco4)CC3)c(C)o2)cc1	-32.7%
O=C(NCCCNC(=O)c1ccc(Cl)cc1Cl)c1ccccn1	-2.08%
CC(NCC(O)COc1ccc2ccccc2c1)c1ccccc1.O=C(O)C(=O)O (stereo not shown)	-44%
Cc1ccc2[nH]c(=O)c(CN(CCCN(C)C)C(=S)NCCc3ccccc3)cc2c1	-42%
CCOc1cc(/C=N/NC(=O)c2ccncc2)ccc1OS(C)(=O)=O	-3.33%

Structure (SMILES)	hERG current change (%, negative = inhibition) at 10uM
CC1CCN(S(=O)(=O)c2ccc(NC(=O)[C@@H]3CCCC[C@@H]3C(=O)O)cc2)CC1	9.64%
CS(=O)(=O)c1ccc(C(=O)Nc2cccc(-c3nc4ccccc4[nH]3)c2)cc1	16%
Cc1cc(-c2ccco2)n(CC(=O)NCc2ccco2)n1	8.48%
CC(=O)c1cccc(NCC(=O)Nc2cccc(S(=O)(=O)N3CCCCC3)c2)c1	-31.6%
Clc1ccc(-c2csc(=Nc3cccnc3)n2CCCn2ccnc2)cc1Cl	-67.3%
C[C@H](NC(=O)[C@@H]1CSC2c3ccccc3C(=O)N21)C(=O)NC1CCCC1 (stereo partly shown)	10.5%
COc1ccc2c(c1)c(=O)cc(-c1ccccc1)n2C	0.0751%
COc1cccc(CNC(=O)CCCc2nnc3n(C)c(=O)c4sccc4n23)c1	-22.2%
COCCNC(=O)CN(C(=O)CCC(=O)Nc1ccccn1)c1ccc(C)c(C)c1	16%
O=C(NCC1CCCN(C(=O)c2cccnc2)C1)c1ccc(-c2ccccc2)cc1 (stereo not shown)	-26.8%
C=CCc1ccc(OC(=O)c2ccccc2)c(OC)c1	5.73%
Cc1ccc(C2CC2C(=O)NNC(=S)Nc2cccc(Cl)c2)cc1 (stereo not shown)	-4.44%
Cc1ccc(NC(=O)CN2CCN(Cc3ccccc3)CC2)cc1F	-71.2%
CC(=O)NC(CC(=O)N1CCN(C(C)=O)CC1)c1ccccc1 (stereo not shown)	27%
Cc1ccccc1N1CCN(C2CCCN(C(=O)c3snnc3C)C2)CC1 (stereo not shown)	5.72%
CCCCCCCN1CCC(=O)N([C@H](CO)Cc2ccccc2)CC1	-78.8%
O=P(CCN1CCCCC1)(c1ccccc1)c1ccccc1	-5.98%
O=C(Cc1c(O)c2ccccc2[nH]c1=O)NC1CCCCCC1	3.69%
COc1ccc(C(=O)C2CCCN(C(=O)CSC)C2)cc1OC (stereo not shown)	8.85%
O=C(CCS(=O)(=O)c1ccc(F)cc1)Nc1nnc(-c2ccc(F)cc2)o1	-10.7%
COc1ccc2oc(C(=O)NCCC(C)C)c(C)c2c1	-0.78%
Cc1ccc2c(c1)C1CN(C)CCC1N2C(=S)NC(=O)c1ccc(Cl)cc1Cl (stereo not shown)	-71%

Structure (SMILES)	hERG current change (%, negative = inhibition) at 10uM
COCCNc1nnc(SCC(=O)Nc2nnc(-c3ccccc3)o2)s1	21.8%
CCN(Cc1nc(-c2ccc(Cl)cc2)no1)CC1CCCO1 (stereo not shown)	-62.9%
COC(=O)c1c(NC(=O)CC2SCC(C(=O)OC)NC2=O)sc2c1CCCC2 (stereo not shown)	-5%
O=c1cc(N2CCCCC2)c(-c2ccccc2)nn1Cc1ccc(Cl)cc1	-1.99%
CCc1ccc2[nH]c(=O)c(CN(Cc3ccco3)C(=S)NCC3CCCO3)cc2c1 (stereo not shown)	-19%
COCCN(C(=O)COC(=O)c1cccc2ccccc12)c1c(N)n(Cc2ccccc2)c(=O)[nH]c1=O	-0.159%
CC(C)N1CCN(Cc2ccc3c(c2)Cc2ccccc2-3)CC1CCO (stereo not shown)	-52.4%
CCC(CC)C(=O)c1c[nH]c(C(=O)O)c1	19.6%
CCOC(=O)/C=C1\SCC(=O)N1CC(=O)NC(C)c1ccccc1 (stereo not shown)	-15.2%
CC12CCC(=O)N1C(C(=O)N1CCN(c3cccc(Cl)c3)CC1)CS2 (stereo not shown)	-19.4%
CC(C)Cc1nnc(NC(=O)c2ccc(N3CCCC3=O)cc2)s1	2.3%
COc1ccc(CNC(=O)COC(=O)c2n[nH]c3ccccc23)cc1	7.27%
Cc1cc(CN2CCCC(CNC(=O)c3ccc(F)cc3)C2)cc(C)c1O (stereo not shown)	-24.1%
CCOc1ccc(CN2CCN(Cc3cc4ccccc4o3)CC2CCO)cc1 (stereo not shown)	-80.4%
CC(C)(C)C1CCC(=NNC(=O)CN(c2ccccc2)S(=O)(=O)c2ccccc2[N+](=O)[O-])CC1 (stereo not shown)	6.69%
CCOC(=O)C1CCCN(c2nnnn2-c2ccccc2)C1 (stereo not shown)	-5.57%
Cc1onc(-c2ccccc2)c1C(=O)NC(C)C1CCCO1 (stereo not shown)	10.5%
O=C(c1ccco1)N1CCN(Cc2nnc(-c3ccccc3F)o2)CC1	9.67%
CC1(C)C[C@H](O)[C@]2(CO)CC[C@]3(C)C(=CCC4[C@@]5(C)CC[C@H](O)C(C)(C)C5CC[C@]43C)[C@@H]2C1 (stereo partly shown)	-13.9%
CC(C)(C)CN1CCC(n2nccc2NC(=O)c2ccccc2Cl)CC1	-20.3%
Cc1nc(NS(=O)(=O)c2ccc(Cl)s2)c2c3c(sc2n1)CCCC3	-28.7%
O=C(NCCN1CCCCC1)/C(=N\O)c1ccccc1	5.35%
